# Rows were chosen to be rich in hits. Some 4.2% of all compounds tested hit in one or more screens of this group.
# TRPV1 ag – activates the human vanilloid receptor TRPV1; TRPV1-expressing cells, Fluo-8 calcium influx, agonist mode; 320,000 tested, 0.19% active; AID 540275; activation, % at 8.33 µM; in the data active = activation above about 80%; inconclusive = between about 30% and that limit; note: 0% is about no effect
#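 Cells expressing TRPV1 were dye-loaded with Fluo-8 and read kinetically: 10 s baseline, 3 min after compound (agonist portion), then 2 min after EC20 capsaicin (allosteric enhancer portion). Calcium-bound dye fluorescence at 480/520 nm.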
# D1 antag – human D1 dopamine receptor antagonism. HEK293 TREx D1 cells, calcium flux, dopamine EC80; hits give low values. AID 504652. activity change, negative = inhibition, % at 10 µM. P21728. 360,000 tested, 3.2% active; in the data active = activity change below about -30%; note: % is set by controls: 0 for no effect and ±100 for the full control effect
# Target sequence (P21728 whole entry, looked up): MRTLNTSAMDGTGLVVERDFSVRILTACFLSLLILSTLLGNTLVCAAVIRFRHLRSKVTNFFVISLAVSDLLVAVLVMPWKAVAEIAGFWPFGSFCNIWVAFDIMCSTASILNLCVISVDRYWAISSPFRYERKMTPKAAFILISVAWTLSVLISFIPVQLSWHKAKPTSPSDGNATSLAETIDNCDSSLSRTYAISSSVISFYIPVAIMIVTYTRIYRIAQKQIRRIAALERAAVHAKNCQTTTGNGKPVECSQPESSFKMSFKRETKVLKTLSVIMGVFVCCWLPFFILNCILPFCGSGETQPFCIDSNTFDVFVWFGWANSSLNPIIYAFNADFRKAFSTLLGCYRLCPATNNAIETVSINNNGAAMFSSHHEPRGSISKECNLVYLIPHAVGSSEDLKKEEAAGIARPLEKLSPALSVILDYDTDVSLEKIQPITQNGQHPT
#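 HEK293 T-REx cells expressing inducible, force-coupled D1 receptor; no-wash Ca dye, 30–90 min RT. Cmpd → 180 s read at 1 Hz → EC80 DA → 180 s read.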
# D1 agonist – human D1 receptor agonism; HEK293 T-REx D1 cells, calcium flux, agonist mode; activation, % at 2 µM; 360,000 tested, 1% active; in the data active = activation above about 30%; note: 0% is about no effect
#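 Tetracycline-induced HEK293 TREx D1 cells, force-coupled to calcium signalling, were dye-loaded with a no-wash calcium kit. Compound was pin-added after a 10 s baseline. Fluorescence was read kinetically at 1 cycle/s for 180 s, with calcium rises flagged as agonism.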
# TRPV1 potentiator – human TRPV1 potentiation; Q8NER1; TRPV1-expressing cells, Fluo-8 calcium influx, capsaicin EC20 potentiation; 320,000 tested, 0.02% active; potentiation, % at 8.33 µM; in the data active = potentiation above about 80%; inconclusive = between about 30% and that limit; note: 0% is about no effect
#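 Fluo-8 calcium influx in TRPV1-expressing cells, kinetic read (ex 480/em 520 nm). Compound added and read 3 min for agonist activity, followed by capsaicin at EC20 final and 2 min further read for enhancement.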
# D1 PAM – potentiators of human D1 dopamine receptor. AID 504651. potentiation, % at 10 µM. HEK293 TREx D1 cells, calcium flux, dopamine EC20 potentiation. 360,000 tested, 0.036% active. P21728; in the data active = potentiation above about 30%; note: 0% is about no effect
# * hit, by the source's call; i = inactive; ? = inconclusive; . = no result given.
SMILES,TRPV1 ag,D1 antag,D1 agonist,TRPV1 potentiator,D1 PAM
Cc1ccc(S(=O)(=O)N2CCCOC2CNC(=O)C(=O)NCCc2c[nH]c3ccccc23)cc1 (stereo not given),3.3,-35.8*,1.3,24.6,-12.8
COc1ccc(-c2cc(C(F)(F)F)c3c(N)c(C(=O)NCCSC)sc3n2)cc1,13.0,3.5,31.1*,0.4,5.2
O=C(CCS(=O)(=O)c1ccccc1F)Nc1ccc(N2CCN(Cc3ccccc3)CC2)cc1,-7.4,-39.0*,8.4,?,-15.3
CCOc1ccc(CCNC(=O)C2CCCN(c3nnc(C)c4c(C)n(-c5ccccc5)nc34)C2)cc1 (stereo not given),.,20.5,3.8,.,-0.8
CCCNC(=O)c1ccccc1NC(=O)c1ccccc1SC,15.5,9.5,0.4,8.3,-11.4
Brc1ccc(CNc2ccc3ncccc3c2)cc1,3.5,-40.5*,14.3,19.3,-6.6
O=C(COc1ccc(Cl)cc1)OCC(=O)c1ccc[nH]1,-0.9,-11.0,-0.5,-11.0,-9.7
CC(C)CN(c1ccccc1)S(=O)(=O)c1nnc(NC(=O)C(C)C)s1,-1.4,-40.6*,3.2,27.3,-3.9
O=C(COc1ccc(Cl)cc1)Nc1ccc(N2CCN(C(=O)c3ccco3)CC2)cc1,2.4,-31.2*,16.9,-4.5,-7.9
COc1ccc(C)cc1NC(=O)Cn1cc(S(=O)(=O)Cc2ccccc2Cl)c2ccccc21,.,-13.2,4.6,.,7.8
COc1cccc(C2c3[nH]c4ccccc4c3CCN2Cc2cnc(C)s2)c1OC (stereo not given),-0.3,-42.7*,0.9,-0.3,6.0
O=Cc1ccccc1OCCOc1ccc([N+](=O)[O-])cc1,6.3,-30.7*,2.4,-2.3,-6.9
COC(=O)CNC(=O)c1cccc(F)c1,-1.6,13.1,1.4,14.4,-5.3
Cc1cn2c(=O)cc(COC(=O)c3ccc(NC(=O)COc4ccc(C)c(C)c4)cc3)nc2s1,.,-35.8*,2.0,.,-0.4
COc1ccc(S(=O)(=O)NCc2ccc3c(c2)OCO3)cc1C,5.9,-87.3*,1.1,1.5,-1.2
O=C1N/C(=C\c2ccc(O)cc2)C(=O)c2ccccc21,-1.3,4.3,32.3*,10.7,1.4
CC1CCN(c2ccc(-c3cccc(NS(=O)(=O)c4ccc(F)cc4F)c3)nn2)CC1,.,-7.7,2.8,.,-0.8
O=C(CSc1nc2c(oc3ccccc32)c(=O)[nH]1)Nc1cccc(Cl)c1,.,-11.8,5.3,.,-4.2
S=C(NCc1ccco1)N1CCN(c2ccccc2Cl)CC1,9.4,-33.5*,3.1,-7.7,-9.0
CCOC(=O)C1CCN(S(=O)(=O)c2cccc3nonc23)CC1,2.1,-6.1,4.1,6.9,-1.1
O=C(Cn1c(=O)n(-c2cccc(Cl)c2)c(=O)c2sc3ccccc3c21)N1CCCC1,.,-0.3,-0.5,.,1.1
Cc1cc2cc(CNC(=O)C3CCCC3)ccc2n1C,13.7,-30.1*,1.8,-20.4,-12.7
CC(Sc1nnnn1-c1ccccc1)C(=O)Nc1ccccc1-c1ccccc1 (stereo not given),19.3,4.7,1.4,-2.4,-3.1
Cc1ccccc1CSc1nc2cccnc2n1Cc1ccc(C(=O)NCCc2cccs2)cc1,.,-6.3,1.6,.,3.8
CCOC(=O)C(CC)Sc1ccc2nnc(CCNS(=O)(=O)c3ccc(C)cc3)n2n1 (stereo not given),.,11.0,0.3,.,0.6
SMILES,TRPV1 ag,D1 antag,D1 agonist,TRPV1 potentiator,D1 PAM
COc1ccc(NC(=O)CSc2nc3nc(C)c(Cc4ccccc4)c(C)n3n2)cc1OC,.,40.1,0.6,.,4.2
COc1ccc(S(=O)(=O)N2CCCCC2)cc1NC(=O)C1CCCC1,10.5,7.7,0.3,-11.7,6.7
CCOc1ccc(-c2nnc3ccc(SCC(=O)N4CCCCC4)nn23)cc1,-0.4,5.5,0.3,-1.1,-9.6
NC(=O)C1CCN(c2ncnc3c2cnn3-c2cccc(Cl)c2)CC1,.,-18.2,0.1,.,-1.8
Cc1cc(OCc2cc(C(=O)NCCN3CCCCC3CO)no2)cc(C)c1Cl (stereo not given),2.8,-44.2*,35.4*,21.5,-15.1
Cc1ccc(CNC(=O)CCSCc2cnn(-c3ccccc3)c2-n2cccc2)cc1,.,-34.0*,-2.0,.,-2.6
O=C(CCCN1CCC(NC(=O)c2ccccc2)CC1)c1ccc(Cl)cc1,-5.5,-19.5,2.4,-11.2,-5.5
COc1ccc2cc1Oc1ccc(cc1)C[C@H]1c3c(cc4c(c3Oc3cc5c(cc3OC)CCN(C)[C@@H]5C2)OCO4)CCN1C,3.6,-37.3*,2.8,?,-4.2
